Records with an inconclusive call do not appear. Activity calls are given as the source filed them. The call rests on the fitted dose curve; in most records, active means well fitted inhibition curve with a large enough effect; inconclusive means small, poorly fitted or top-dose-only effect; inactive means flat fitted curve, though single readings scatter.

This assay deals with Trypanosoma brucei 6-phosphofructokinase (PFK). Nature of the assay: Confirmatory Assay to Find Inhibitors of T. brucei phosphofructokinase: ATP-depletion Assay. The conditions noted are these: recombinant T. brucei PFK, Kinase-Glo ATP depletion luminescence; series mostly up to 57.5 µM. From the text: Various species of the protozoan family Trypanosomatidae are responsible for a range of serious human diseases in tropical and subtropical areas of the world. […] Many of the disorders caused by trypanosomatids are fatal if left untreated, but most currently used drugs are inefficient and toxic. […] Oxidative metabolism involving the mitochondrial tricarboxylic acid cycle and oxidative phosphorylation are repressed in these parasites, and recent RNA interference (RNAi) experiments have shown that even partial depletion of certain individual glycolytic enzymes can lead to the death of cultured parasites. One such glycolytic enzyme, phosphofructokinase (PFK), catalyzes the formation of fructose-1,6-bisphosphate (F1,6BP) and ADP from fructose-6-phosphate (F6P) and ATP, and in many metabolic circumstances makes an important contribution to the control of flux through the glycolytic pathway. As a specific glycolytic target, PFK is particularly attractive as it catalyzes the first irreversible step in glycolysis, and structural and kinetic studies have shown very substantial and essential differences from corresponding host enzymes, allowing for the discovery of parasite-selective inhibitors. NIH Chemical Genomics Center [NCGC] NIH Molecular Libraries Probe Centers Network [MLPCN] MLPCN Grant: MH092153-01 Assay Submitter (PI): Malcom Walkinshaw, University of Edinburgh
Substrate buffer was dispensed into white, solid 1536-well plates at 3ul/well in 0.1M triethanolamine (TEA) buffer, pH 8.0, containing final concentrations of 5 mM MgCl2, 0.01% Tween20, 0.5 mM fructose-6-phosphate (F6P) and 0.1mM ATP. Then, 23nl of compounds or DMSO were delivered to each well using a pin tool. One ul T. brucei PFK (0.1M TEA, 0.01% Tween20, 0.1% bovine serum albumin (BSA) and 1.25nM PFK, final concentrations) was then dispensed, and plates were incubated at room temperature for 45 min. The luminescent detection reagent, Kinase-Glo Plus (Promega), was then added at 2ul/well and incubated for ten minutes at room temperature. The plates were measured on a ViewLux plate reader for luminescent signal using a clear filter with a one second exposure. The %Activity was determined from the corrected luminescence values. As no specific T. brucei PFK inhibitors have been identified in the literature, 1x (1.25nM) and 0x PFK enzyme controls (untreated) were included to normalize %Activity of identified inhibitors; 0x enzyme values corresponded to 100%Activity (full inhibition), while 1x PFK enzyme values were used to normalize 0% activity (no inhibition). The Kinase-Glo Plus protocol varies from the primary screen in that it measures ATP, rather than ADP, concentration, and thus provides a measure of substrate depletion, rather than of product formation. Concentration-response curves were fitted to the signals arising from the resulting luminescence. The concentration-effect curves were then classified based on curve quality (r2), response magnitude and degree of measured activity, and compounds were subsequently categorized based on their curve class. […] Keywords: T. brucei, phosphofructokinase, PFK, glycolysis, luminescence, MLSMR, MLPCN, NIH Roadmap, qHTS, NCGC
Consider `Cc1cc(NS(=O)(=O)c2ccc(NC(=O)Cc3ccc(Cl)c(Cl)c3)cc2)on1`, for which the Potency was 366 nM (active).
Under `Cc1cc(NS(=O)(=O)c2ccc(NC(=O)Cc3ccc(Cl)c(C(F)(F)F)c3)cc2)no1` stands 651 nM (active).
Under `Cc1cc(NS(=O)(=O)c2ccc(NC(=O)Cc3ccc(Cl)cc3)cc2)no1` stands 2590 nM (active); under `CN(C)c1cccc(NS(=O)(=O)c2ccc(NC(=O)Cc3ccc(Cl)c(Cl)c3)cc2)c1`, 16300 nM (active).
Next, `Cc1cc(NS(=O)(=O)c2ccc(NC(=O)Cc3ccc(C)c(C)c3)cc2)no1`: 16300 nM (active); `O=C(Cc1ccc(Cl)c(Cl)c1)Nc1ccc(S(=O)(=O)Nc2ccccc2)cc1`: 10300 nM (active).
Take `Cc1cc(NS(=O)(=O)c2ccc(NC(=O)Cc3ccc(Cl)c(Cl)c3)cc2)no1`: the Potency was 410 nM (active).
Take `Cc1cc(N(C)S(=O)(=O)c2ccc(NC(=O)Cc3ccc(Cl)c(Cl)c3)cc2)no1`: the Potency is 2590 nM (active).
Under `Cc1cc(NS(=O)(=O)Cc2ccc(NC(=O)Cc3ccc(Cl)c(Cl)c3)cc2)no1` stands 2910 nM (active); under `Cc1cc(NS(=O)(=O)c2ccc(NC(=O)CCc3ccc(Cl)c(Cl)c3)cc2)no1`, 16300 nM (active); under `Cc1cc(NS(=O)(=O)c2ccc(C(=O)NCc3ccc(Cl)c(Cl)c3)cc2)no1`, 2310 nM (active).
As for `Cc1cc(NS(=O)(=O)c2ccc(NC(=O)Cc3ccc4ccccc4c3)cc2)no1`, the Potency was 5170 nM (active).
On to `Cc1cc(NS(=O)(=O)c2cccc(NC(=O)Cc3ccc(Cl)c(Cl)c3)c2)no1`, for which the Potency was 16300 nM (active).
`Cc1cc(NS(=O)(=O)c2ccc(NC(=O)Cc3ccc(C)c(F)c3)cc2)no1`: the Potency was 5170 nM (active).
Under `COc1ccc(CC(=O)Nc2ccc(S(=O)(=O)Nc3cc(C)on3)cc2)cc1OC` stands “inactive”.
Under `Cc1cc(NS(=O)(=O)c2ccc(NC(=O)Cc3cccc(Cl)c3)cc2)no1` stands 5170 nM (active); under `Cc1cc(NS(=O)(=O)c2ccc(NC(=O)Cc3ccc(Cl)c(Cl)c3)cc2)n(C)n1`, 1030 nM (active); under `O=C(Cc1ccc(Cl)c(Cl)c1)Nc1ccc(S(=O)(=O)Nc2ccon2)cc1`, 231 nM (active).
Take `O=C(Cc1ccc(Cl)c(Cl)c1)Nc1ccc(S(=O)(=O)O)cc1`: the Potency is 580 nM (active).
In the case of `Cc1cc(NS(=O)(=O)c2ccc(NC(=O)Cc3ccc(Cl)cc3Cl)cc2)no1`, the Potency was 4610 nM (active).
As to `O=C(Cc1ccc(Cl)c(Cl)c1)Nc1ccc(S(=O)(=O)Nc2ccn[nH]2)cc1`, the Potency was 326 nM (active).
Consider `O=C(Cc1ccc(Cl)c(Cl)c1)Nc1ccc(S(=O)(=O)Nc2cccc(C(=O)O)c2)cc1`, for which the Potency was 651 nM (active).
Under `Cc1cc(NC(=O)c2ccc(NC(=O)Cc3ccc(Cl)c(Cl)c3)cc2)no1` stands “inactive”.
Next, `Cc1cc(N[S+](=O)([O-])c2ccc3cc(NC(=O)Cc4ccc(Cl)c(Cl)c4)ccc3c2)no1`: 5170 nM (active); `Cc1cc(NS(=O)(=O)c2ccc(NCCc3ccc(Cl)c(Cl)c3)cc2)no1`: 11600 nM (active).
For the compound `O=C(Cc1ccc(Cl)c(Cl)c1)Nc1ccc(S(=O)(=O)Nc2ccc(C(=O)O)cc2)cc1`, the Potency is 326 nM (active).
Turning to `O=C(Cc1ccc(Cl)c(Cl)c1)Nc1ccc(S(=O)(=O)Nc2cccc(O)c2)cc1`, the Potency is 2060 nM (active).
Under `Cc1cc(NS(=O)(=O)c2ccc(N(C)C(=O)Cc3ccc(Cl)c(Cl)c3)cc2)no1` stands 1030 nM (active); under `O=C(Cc1ccc(Cl)c(Cl)c1)Nc1ccc(S(=O)(=O)Nc2cncnc2)cc1`, 651 nM (active).
Under `Cc1cc(NS(=O)(=O)c2ccc(NC(=O)Cc3ccc(Cl)c(F)c3)cc2)no1` stands 730 nM (active); under `Cc1cc(N[S+](=O)([O-])c2ccc(NC(=O)Cc3ccc(Cl)nc3)cc2)no1`, 18300 nM (active).

These data come from PubChem BioAssay AID588329 (National Center for Advancing Translational Sciences (NCATS), 2011).
